According to PubChem BioAssay (NCI):
About 83,000 compounds went through this panel and 20% of them were active in at least one assay; those are over-represented in the sample as a whole.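 Results are percent growth after 48 hours of single-concentration exposure. 100 means growth as in untreated cells, lower positive values show inhibition; negative values down to -100 show cell death.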 The source made the active and inactive calls. Rule for the calls: active = growth percent below 10; inactive = the rest.

tested on: CCRF-CEM leukemia; experiment: NCI-60 one-dose screen, 48 h (100 = growth as untreated, 0 = no growth, -100 = all killed); details: 10 µM unless noted

Row | SMILES | growth
1 | COc1cc(NC(=O)c2cccc(-c3cc(=O)c4c(OC)c(OC)c(OC)cc4o3)c2)cc(OC)c1OC | 31.3% (inactive)
2 | COc1ccc(NC(=O)c2cccc(-c3cc(=O)c4c(O)c(OC)c(OC)cc4o3)c2)cc1 | 84% (inactive)
3 | O=C1NN(C(=O)c2ccc(O)cc2)C(c2ccccc2)=N/C1=C\c1cn(-c2ccccc2)nc1-c1ccccc1 | 89.7% (inactive)
4 | CO[C@H]1/C=C/O[C@@]2(C)Oc3c(C)c(O)c4c(c3C2=O)C(=O)C(/C=N/N(c2ccccc2)c2ccccc2)=C(NC(=O)/C(C)=C\C=C\[C@H](C)[C@H](O)[C@@H](C)[C@@H](O)[C@@H](C)[C@H](OC(C)=O)[C@@H]1C)C4=O | 1.62% (active)
5 | C[C@@H]1C(=O)N(C[C@H](Cc2ccccc2)N(Cc2ccccc2)Cc2ccccc2)[C@]1(Cc1ccccc1)C(=O)OC(C)(C)C | 70% (inactive)
6 | COc1cc(/C=C/C(=O)c2cccc(-n3cc(-c4ccc(Cl)cc4)[nH]c3=O)c2)cc(OC)c1OC | 4.15% (active)
7 | COc1cc(-c2ccc(N=Nc3c(O)c(C(=O)Nc4ccccc4OC)cc4ccccc34)c(OC)c2)ccc1N=Nc1c(O)c(C(=O)Nc2ccccc2OC)cc2ccccc12 | 9.35% (active)
8 | CC/C=C/[C@@H]1C=C[C@@H]2CCC[C@H]2[C@@H]1CC[C@H](O)[C@H](C)N | -44% (active)
9 | COc1ccc(C(=O)/C=C/c2cc3c(c(OC)c2)OCC(=O)N3)cc1 | 7.77% (active)
10 | Nc1nc(N)c(-c2ccc(Cl)cc2)c(/C=C/c2ccc([N+](=O)[O-])cc2)n1 | 34.8% (inactive)
11 | C=C(Cl)COC(=O)C(C)(C)O | 92.6% (inactive)
12 | O=C1Nc2ccccc2SC1C1SC(=S)N(Cc2ccccc2)C1=O (stereo not drawn) | 51.1% (inactive)
13 | COc1ccc(OC)c(Nc2nc3nonc3nc2Nc2cc(OC)ccc2OC)c1 | 97.8% (inactive)
14 | COc1cc2oc(-c3cccc(C(=O)Nc4ccc(C)cc4)c3)cc(=O)c2c(OC)c1OC | 34.7% (inactive)
15 | O=C1c2ccccc2C2(c3ccc(O)cc3)c3ccccc3Oc3cccc1c32 (stereo not drawn) | 14.8% (inactive)
16 | COc1ccc(-c2cc(-c3cc(OC)ccc3OC)[nH]c(=O)c2C#N)cc1 | 76.9% (inactive)
17 | N[C@@H]1CCC[C@H]1NCCCCN1C(=O)c2cccc3cccc(c23)C1=O | 98.4% (inactive)
18 | NC(=S)N/N=C/C(=O)O | 24.3% (inactive)
19 | COC1=CC(c2ccc[nH]2)=N/C1=C\c1[nH]c(C)c(C(=O)OCCn2cc(CCC[C@@H]3Cc4cc(O)ccc4C4CC[C@]5(C)[C@@H](O)CC[C@H]5C43)nn2)c1C (stereo partly drawn) | 36.8% (inactive)

Row | SMILES | growth
20 | O=C1CSC(c2ccccc2)N1c1ccccc1 (stereo not drawn) | 97.1% (inactive)
21 | O=C1NCC(=O)N(Cc2ccco2)[C@H]1Cc1ccccc1 | 103% (inactive)
22 | O=C(Nc1cccc2[nH]c(C(F)(F)F)nc12)c1cc(Cl)ccc1Cl | 22.7% (inactive)
23 | CCNCCNc1cc(-c2ccc(C(F)(F)F)cc2)c(C#N)c2nc3cc(Cl)c(Cl)cc3n12 | -48.4% (active)
24 | COc1cc(NC(=O)c2cccc(-c3cc(=O)c4c(O)c(OC)c(OC)cc4o3)c2)cc(OC)c1OC | 58.1% (inactive)
25 | Cc1cc(C(c2ccccc2)c2ccccc2)ccc1NS(=O)(=O)c1ccccc1 | 82.4% (inactive)
26 | COc1ccc(-c2nc3sc4c(c3c(=O)[nH]2)CCCC4)c2ccccc12 | 12.5% (inactive)
27 | COc1ccc(OC)c(Nc2nc3nonc3nc2Nc2cccc(Br)c2)c1 | 12.4% (inactive)
28 | O=C(O)CC1Sc2ccccc2NC1=O (stereo not drawn) | 107% (inactive)
29 | O=C(c1ccccc1)c1ccc(Cl)c([N+](=O)[O-])c1 | 13.5% (inactive)
30 | Nc1c(C(=O)Nc2ccccc2)sc2nc3c(cc12)CCCCCC3 | 6.81% (active)
31 | O=C1CSC(c2ccccc2O)N1c1nnc(Cn2cnnc2)o1 (stereo not drawn) | 23% (inactive)
32 | CN(C)c1ccc(/C=C/c2c(F)cccc2F)cc1 | 101% (inactive)
33 | COC(=O)CCCNC(=O)C(=O)c1c(O)c(O)c(C(C)C)c2cc(C)c(-c3c(C)cc4c(C(C)C)c(O)c(O)c(C(=O)C(=O)NCCCC(=O)OC)c4c3O)c(O)c12 | 16.1% (inactive)
34 | CCOc1cccnc1/C=N/NC(N)=S | 17.4% (inactive)
35 | COc1ccc(/C(C)=N/NS(=O)(=O)c2ccc(C)cc2)cc1OC | 102% (inactive)
36 | COc1cc(NC(=O)c2cc(O)c(CC=C(C)C)c(O)c2)cc2c1O[C@]1(C)CC[C@@H](O)C(C)(C)[C@H]1C2 | 13% (inactive)
37 | CCCCNC(=O)NS(=O)(=O)c1ccc(N2N=C(c3ccc(C)cc3C)CC2c2ccc(N(C)C)cc2)cc1 (stereo not drawn) | 43.3% (inactive)
38 | N#Cc1c(-c2ccc(C(F)(F)F)cc2)cc(N2CC(O)C2)n2c1nc1ccccc12 | 102% (inactive)
